Source: PubChem BioAssay (Tox21)
Unmarked numbers belong to inactive results. Records with an inconclusive call do not appear. A call without a number means that no potency is given here. Active and inactive are the calls of the source. Unless noted, calls follow the shape of the full dose curve.

Experiments:
[1] = Nuclear factor erythroid 2-related factor 2/antioxidant responsive element (Nrf2/ARE) small molecule agonists: qHTS cell viability counter screen in human keratinocytes (AID 1919968; active = well fitted curve in the direction sought with a large enough effect in the repeat runs; an effect the other way counts as inactive or inconclusive; also: nearly all actives have a fitted effect of over 55% in size)
Procedure, shortened: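 In human HaCaT keratinocytes stably expressing an ARE-driven luciferase, compound exposure lasted 23 h at 37 C under 5% CO2. Viable cells are quantified with a protease-based fluorogenic reagent (CellTiter-Fluor) read 1 h after addition.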

[2] = Nuclear factor erythroid 2-related factor 2/antioxidant responsive element (Nrf2/ARE) small molecule agonists: luciferase reporter gene qHTS assay in human keratinocytes (AID 1919969); also: nearly all actives have a fitted effect of over 35% in size; also: potency is read from the fitted curve at half-maximal effect
[3] = molecular target: KiSS-1 receptor (Homo sapiens) (UniProt Q969F8); experiment: Human kisspeptin (KISS1R) small molecule agonists, calcium flux assay in KISS1R-HEK293 cells (AID 1920064; active = well fitted curve in the direction sought with a large enough effect in the repeat runs; an effect the other way counts as inactive or inconclusive)
Sequence of KiSS-1 receptor (Homo sapiens) (Q969F8 whole entry, looked up): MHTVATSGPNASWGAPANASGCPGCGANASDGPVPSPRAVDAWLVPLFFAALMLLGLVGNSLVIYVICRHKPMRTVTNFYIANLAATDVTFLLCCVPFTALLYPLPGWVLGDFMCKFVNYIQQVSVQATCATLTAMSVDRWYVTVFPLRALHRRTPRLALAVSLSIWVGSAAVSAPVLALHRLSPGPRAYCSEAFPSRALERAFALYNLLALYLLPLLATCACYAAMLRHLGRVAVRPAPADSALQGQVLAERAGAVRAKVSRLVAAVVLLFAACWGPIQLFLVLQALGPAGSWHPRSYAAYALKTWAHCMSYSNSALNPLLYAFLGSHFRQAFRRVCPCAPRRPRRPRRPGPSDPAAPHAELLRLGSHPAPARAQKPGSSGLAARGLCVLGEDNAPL
Procedure, shortened: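 Concentration-response testing used 15 concentrations in triplicate on human KISS1R-expressing HEK293 cells. Calcium-dependent fluorescence (Ex/Em 480/540) was followed kinetically for 3 min after compound transfer.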

[4] = G protein-coupled receptor (GPCR) small molecule agonists, calcium flux assay: HEK293 wild type cell line counter screen (AID 1920065)
Procedure, shortened: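 Fluorescence intensity signals activation. After overnight (18 h) culture and a 1 h calcium dye load at 37 C, compounds are added by pin tool and the plate read at 480/540 nm for 3 min in 1 s steps.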

[5] = p53 small molecule agonists, cell-based qHTS assay with human liver microsomes (AID 1963577);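 also: p53 response element beta-lactamase reporter cells with liver microsomes plus NADPH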
Procedure, shortened: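 p53RE-bla cells; 5 h settle, 37 C/5% CO2; cpd + HLM 0.5 mg/mL + NADPH 0.5 mg/mL (final); 16 h 37 C; LiveBLAzer 2 h RT dark; fluorescence readout.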

[6] = p53 small molecule agonists, cell-based qHTS assay with human liver microsomes: qHTS cell viability counter screen (AID 1963579); also: nearly all actives have a fitted effect of over 45% in size
Procedure, shortened: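 Luminescent CellTiter-Glo read-out, 30 min at room temperature, gauged cytotoxicity in p53RE-bla cells exposed 16 h at 37 C to DMSO-dissolved compounds with metabolic activation by human liver microsomes and NADPH, each 0.5 mg/mL final.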

[7] = p53 small molecule agonists, cell-based qHTS assay with rat liver microsomes: qHTS cell viability counter screen (AID 1963580); also: nearly all actives have a fitted effect of over 45% in size
Procedure, shortened: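 Cytotoxicity counter screen: intracellular ATP read by CellTiter-Glo luminescence in the p53 reporter wells. HCT-116 p53RE-bla cells were treated for 16 h at 37 C alongside rat liver microsomes and NADPH, each 0.5 mg/mL final.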

[8] = p53 small molecule agonists, cell-based qHTS assay: qHTS cell viability counter screen (AID 1963581); also: nearly all actives have a fitted effect of over 45% in size
Procedure, shortened: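 Luminescence from CellTiter-Glo, reflecting ATP content, serves as the cytotoxicity measure; it is taken after the 2 h reporter substrate step in HCT-116 p53RE-bla cells dosed for 16 h at 37 C.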

[9] = molecular target: 5-hydroxytryptamine receptor 2A (Homo sapiens) (UniProt P28223); experiment: 5-hydroxytryptamine receptor 2A (HTR2A) small molecule antagonists, cell-based qHTS assay (AID 1963586); also: nearly all actives have a fitted effect of over 45% in size
Sequence of 5-hydroxytryptamine receptor 2A (Homo sapiens) (P28223 whole entry, looked up): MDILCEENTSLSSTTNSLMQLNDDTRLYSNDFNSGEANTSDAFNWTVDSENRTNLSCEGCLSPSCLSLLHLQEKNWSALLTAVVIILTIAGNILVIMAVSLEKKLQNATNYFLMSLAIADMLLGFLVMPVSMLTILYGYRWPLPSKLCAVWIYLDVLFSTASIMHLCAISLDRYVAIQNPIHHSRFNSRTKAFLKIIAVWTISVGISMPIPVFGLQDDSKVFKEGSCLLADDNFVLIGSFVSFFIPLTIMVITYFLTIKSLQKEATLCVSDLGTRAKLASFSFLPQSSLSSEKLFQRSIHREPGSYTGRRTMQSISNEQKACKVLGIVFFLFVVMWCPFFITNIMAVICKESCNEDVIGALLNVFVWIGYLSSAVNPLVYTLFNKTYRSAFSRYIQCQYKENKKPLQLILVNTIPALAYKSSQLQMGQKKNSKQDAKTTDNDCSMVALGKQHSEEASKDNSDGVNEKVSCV
Procedure, shortened: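 CHO cells stably expressing human HTR2A were plated for 18 h at 37 C, then loaded with calcium dye for 1 h. Compounds were preincubated 5 min at room temperature before DOI (4 nM solution) was added. Kinetic fluorescence was read for 3 min.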

[10] = molecular target: 5-hydroxytryptamine receptor 2A (Homo sapiens) (UniProt P28223); experiment: 5-hydroxytryptamine receptor 2A (HTR2A) small molecule agonists, cell-based qHTS assay (AID 1963587); also: nearly all actives have a fitted effect of over 30% in size
Procedure, shortened: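 Kinetic calcium-flux fluorescence (2 min, 1 sec intervals) after compound addition in agonist mode. HTR2A-CHO cells were cultured 18 h, then dye-loaded 1 h at 37 C.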

[11] = molecular target: Muscarinic acetylcholine receptor M1 (Homo sapiens) (UniProt P11229); experiment: Cholinergic receptor muscarinic 1 (CHRM1) small molecule antagonists, cell-based qHTS assay (AID 1963588); also: nearly all actives have a fitted effect of over 40% in size
Sequence of Muscarinic acetylcholine receptor M1 (Homo sapiens) (P11229 whole entry, looked up): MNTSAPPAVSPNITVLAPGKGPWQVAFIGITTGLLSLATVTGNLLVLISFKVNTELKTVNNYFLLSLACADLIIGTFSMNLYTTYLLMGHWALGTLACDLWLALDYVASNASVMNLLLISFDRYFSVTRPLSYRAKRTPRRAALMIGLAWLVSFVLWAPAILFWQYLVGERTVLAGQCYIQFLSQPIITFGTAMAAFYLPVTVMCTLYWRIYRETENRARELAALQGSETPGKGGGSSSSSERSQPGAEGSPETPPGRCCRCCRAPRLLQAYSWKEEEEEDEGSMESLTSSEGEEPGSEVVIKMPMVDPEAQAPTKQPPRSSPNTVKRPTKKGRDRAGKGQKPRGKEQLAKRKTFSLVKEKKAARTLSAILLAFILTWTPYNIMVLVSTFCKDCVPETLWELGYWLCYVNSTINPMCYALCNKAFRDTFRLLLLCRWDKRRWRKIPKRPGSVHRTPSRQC
Procedure, shortened: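 Compounds were tested at 15 concentrations in three independent runs. Dye-loaded CHRM1-CHO cells were exposed 5 min at room temperature before stimulation by acetylcholine added at 50nM. Intracellular calcium was read kinetically on FDSS for 3 min.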

[12] = molecular target: Muscarinic acetylcholine receptor M1 (Homo sapiens) (UniProt P11229); experiment: Cholinergic receptor muscarinic 1 (CHRM1) small molecule agonists, cell-based qHTS assay (AID 1963589); also: nearly all actives have a fitted effect of over 35% in size
Procedure, shortened: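 Fluorescent calcium dye reports M1 activation in stably transfected CHO cells. Compounds, 15 concentrations, added after 1 h dye loading at 37 C; kinetic reading at 1 sec intervals.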

[13] = cAMP Responsive Elements (CRE) small molecule agonists, cell-based qHTS assay (AID 1963590); also: potency is read from the fitted curve at half-maximal effect
Procedure, shortened: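 Compound exposure lasted 3 h at 37 C/5% CO2 in CRE-bla HEK 293T cells grown in assay medium with 10% dialyzed FBS and 25 mM HEPES. Reporter signal came from LiveBLAzer B/G FRET substrate, 2 h, room temperature.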

[14] = molecular target: Beta-2 adrenergic receptor (Homo sapiens) (UniProt P07550); experiment: Adrenergic beta2 receptor (ADRB2) small molecule antagonists, cell-based qHTS assay (AID 1963592); also: series mostly up to about 92 µM; nearly all actives have a fitted effect of over 50% in size
Sequence of Beta-2 adrenergic receptor (Homo sapiens) (P07550 whole entry, looked up): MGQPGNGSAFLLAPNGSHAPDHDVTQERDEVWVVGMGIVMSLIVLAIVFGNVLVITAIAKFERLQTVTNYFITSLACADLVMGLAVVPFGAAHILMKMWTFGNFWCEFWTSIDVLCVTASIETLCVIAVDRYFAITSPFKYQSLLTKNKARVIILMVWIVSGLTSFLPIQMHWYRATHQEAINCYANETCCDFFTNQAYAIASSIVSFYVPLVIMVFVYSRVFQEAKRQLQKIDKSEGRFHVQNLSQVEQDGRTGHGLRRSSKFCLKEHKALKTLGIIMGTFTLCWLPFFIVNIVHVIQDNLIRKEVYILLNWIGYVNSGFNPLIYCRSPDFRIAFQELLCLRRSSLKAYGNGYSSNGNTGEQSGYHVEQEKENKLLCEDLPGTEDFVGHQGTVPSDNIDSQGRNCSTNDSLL
Procedure, shortened: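 Assay format: CHO-ADRB2 cells, 18-20hr seeding at 37C/5% CO2, then compound plus 1nM isoproterenol agonist mix for 0.5hr RT. Homogeneous time-resolved fluorescence cAMP detection after 1hr, expressed as 665/615 nm ratio.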

[15] = molecular target: Beta-2 adrenergic receptor (Homo sapiens) (UniProt P07550); experiment: Adrenergic beta2 receptor (ADRB2) small molecule agonists, cell-based qHTS assay (AID 1963593);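 also: CHO cells stably overexpressing human ADRB2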
Procedure, shortened: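 CHO cells stably over-expressing ADRB2 were plated overnight at 37C, then dosed with compounds plus a stimulation mix containing 100uM IBMX and 25uM Ro-20-1724 for 0.5hr at room temperature. cAMP was measured by HTRF competition, 1hr.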

[16] = molecular target: D(2) dopamine receptor (Homo sapiens) (UniProt P14416); experiment: Dopamine D2 receptor (DRD2) small molecule antagonists, cell-based qHTS assay (AID 1963595; active = well fitted inhibition curve with a large enough effect in the signal ratio in the repeat runs, with a control signal flat; the % refers to the signal ratio; also: potency is read from the fitted curve at half-maximal effect)
Sequence of D(2) dopamine receptor (Homo sapiens) (P14416 whole entry, looked up): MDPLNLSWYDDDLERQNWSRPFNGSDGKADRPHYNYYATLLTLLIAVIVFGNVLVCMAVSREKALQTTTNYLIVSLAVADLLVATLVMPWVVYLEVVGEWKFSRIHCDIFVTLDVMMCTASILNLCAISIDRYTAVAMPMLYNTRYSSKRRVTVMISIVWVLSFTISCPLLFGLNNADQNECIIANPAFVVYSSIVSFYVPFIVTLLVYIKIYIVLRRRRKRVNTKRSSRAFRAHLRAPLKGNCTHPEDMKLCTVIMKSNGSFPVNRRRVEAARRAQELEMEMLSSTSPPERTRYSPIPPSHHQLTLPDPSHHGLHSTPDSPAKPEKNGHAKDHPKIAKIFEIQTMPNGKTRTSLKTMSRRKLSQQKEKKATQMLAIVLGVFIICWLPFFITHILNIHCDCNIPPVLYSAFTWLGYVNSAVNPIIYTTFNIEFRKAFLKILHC
Procedure, shortened: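 HTRF cAMP read-out at 665 and 620 nm emission (340 nm excitation). Antagonist mode: compounds were tested against 12 nM quinpirole in DRD2-HEK293 cells, with 200 nM NKH477 raising cAMP and 0.1 mM Ro20-1724 blocking its breakdown.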

[17] = p53 small molecule agonists, cell-based qHTS assay (AID 1963582; active = well fitted activation curve with a large enough effect in the signal ratio in the repeat runs, not every such curve was filed as active; the % refers to the signal ratio; also: potency is read from the fitted curve at half-maximal effect)
Procedure, shortened: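 After plating, p53RE-bla cells sat 5 h in the incubator; compounds or DMSO vehicle were pinned in; a 16 h incubation at 37 C followed; FRET substrate was added and, 2 h later at RT, fluorescence was measured.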

[18] = cAMP Responsive Elements (CRE) small molecule antagonists, cell-based qHTS assay (AID 1963591; active = well fitted inhibition curve with a large enough effect in the signal ratio in the repeat runs, not every such curve was filed as active; the % refers to the signal ratio)
Procedure, shortened: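 Stimulation used NKH477 at a final 0.25 uM for 3 h in compound-treated CRE-bla HEK293T cells, seeded 18 h beforehand. Reporter activity was measured with LiveBLAzer B/G FRET substrate after 2 h at room temperature.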

[19] = molecular target: D(2) dopamine receptor (Homo sapiens) (UniProt P14416); experiment: Dopamine D2 receptor (DRD2) small molecule agonists, cell-based qHTS assay (AID 1963594); also: nearly all actives have a fitted effect of over 35% in size
Procedure, shortened: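 cAMP accumulation in DRD2-HEK293 cells measured by HTRF after 1 h detection; compounds added 10 min before NKH477 (200nM […]) forskolin-analogue stimulation, 30 min at room temperature, with Ro20-1724 present at 0.1 mM final.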

[20] = p53 small molecule agonists, cell-based qHTS assay with rat liver microsomes (AID 1963578)
Procedure, shortened: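 Rat liver microsome activation: microsomes 0.5 mg/mL, NADPH 0.5 mg/mL final; p53RE-bla cells, 16 h 37 C; LiveBLAzer readout, 2 h RT dark.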

Compound	Potency [1]	Potency [2]	outcome [3]	outcome [4]	Potency [5]	Potency [6]	Potency [7]	Potency [8]	Potency [9]	Potency [10]	Potency [11]	Potency [12]	Potency [13]	Potency [14]	Potency [15]	Potency [16]	Potency [17]	Potency [18]	Potency [19]	Potency [20]
CNC(=O)c1cnn(-c2nc(N)c3ncn([C@@H]4O[C@H](CO)[C@@H](O)[C@H]4O)c3n2)c1	inactive	inactive	inactive	inactive	inactive	inactive	inactive	inactive	inactive	inactive	inactive	inactive	11900 nM (active)	inactive	inactive	1880 nM (active)				
CCCCCCCCOS(=O)(=O)O	inactive	inactive	inactive	inactive	inactive	inactive	inactive		inactive	inactive		inactive		inactive			inactive	inactive	inactive	
CN(C)[C@@H]1C(=O)C(C(=O)NCN2CCCC2)=C(O)[C@@]2(O)C(=O)C3=C(O)c4c(O)cccc4[C@@](C)(O)C3C[C@@H]12 (some centres undefined)	inactive	inactive	inactive	inactive	inactive			inactive	inactive	inactive	inactive	inactive	inactive			inactive	inactive		inactive	inactive
CCN(CC)CCNC(=O)c1cc(Cl)c(N)cc1OC	inactive	inactive	inactive	inactive		inactive	inactive						inactive	inactive		1680 nM (active)	inactive	inactive	inactive	inactive
N=c1ccn2c(n1)O[C@H]1[C@H](O)[C@@H](CO)O[C@H]12	inactive	inactive	inactive	inactive	inactive	inactive		inactive	inactive	inactive	inactive	inactive	inactive	inactive		inactive	1450 nM (active)	inactive	inactive	inactive
Cc1ccc2c(c1)C(=O)c1ccccc1C2=O	inactive	2720 nM (active)	inactive	inactive	inactive	inactive		inactive	inactive		inactive	inactive		inactive		inactive	inactive		inactive	inactive
O=C(O)CCCC[P+](c1ccccc1)(c1ccccc1)c1ccccc1	inactive	inactive	inactive	inactive	inactive		inactive	inactive	inactive	inactive	inactive	inactive	inactive	inactive	inactive		inactive		inactive	inactive
O=C1OC(=O)C2CCCCC12 (centres undefined)	inactive	inactive		inactive	inactive	inactive	inactive	inactive	inactive	inactive	inactive	inactive	inactive	inactive				inactive	inactive	inactive
CC(C)(C)C(=O)C(=O)O	inactive		inactive	inactive	inactive	inactive	inactive	inactive	inactive	inactive		inactive	inactive	inactive		inactive	inactive	inactive	inactive	inactive
C[C@H]1C[C@H]2[C@@H]3CCC4=CC(=O)C=C[C@]4(C)[C@H]3C(=O)C[C@]2(C)[C@@]1(O)C(=O)CO	inactive		inactive	inactive	inactive	inactive	inactive	inactive	inactive	inactive	inactive	inactive	inactive	inactive		inactive	inactive	inactive	inactive	inactive
CCOC(=O)Cn1cccc1-c1nc(-c2ccc(OC)cc2)c(-c2ccc(OC)cc2)s1	inactive	inactive		inactive	inactive	inactive	inactive	inactive			inactive		inactive	inactive	inactive	inactive	inactive	inactive	inactive	inactive
CCCCN(CCCC)C(C(N)=O)c1ccc(OC)cc1 (centres undefined)	inactive		inactive	inactive	inactive	inactive	inactive	inactive	inactive	inactive	inactive	inactive	inactive	inactive		inactive	inactive	inactive	inactive	inactive
CCN(CC)c1ccc(C=O)cc1	inactive		inactive	inactive	inactive	inactive	inactive	inactive	inactive	inactive	inactive	inactive	inactive	inactive		inactive	inactive	inactive	inactive	inactive
OC[C@@H](O)C(O)[C@@H](O)CO (some centres undefined)	inactive		inactive	inactive	inactive	inactive	inactive	inactive	inactive	inactive	inactive	inactive	inactive	inactive		inactive	inactive	inactive	inactive	inactive
